Data: publication PMC5540273 (PLoS ONE, 2017)

What was measured:
Conditions in all cases: concentration: 1 μM, replicates: in singlicate; n = 1
[1] = test system: CAMK1
[2] = test system: CAMK2A
[3] = test system: CAMK2B
[4] = test system: CAMK2D
[5] = test system: CAMK2G
[6] = test system: CAMK4
[7] = test system: CAMKK1
[8] = test system: CAMKK2
[9] = test system: CASK
[10] = test system: T1, CDC2L1
T1 construct: gene CDK11B

[11] = test system: CDC2L2
[12] = test system: T2, CDC2L5
T2 construct: gene CDK13

[13] = test system: T3, CDK11
T3 construct: gene CDK19

[14] = test system: CDK2
[15] = test system: CDK3
[16] = test system: CDK4-cyclinD1
[17] = test system: CDK4-cyclinD3
[18] = test system: CDK4
[19] = test system: CDK5
[20] = test system: CDK7
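Also: KINOMEscan kinase panel screen.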

SMILES	%Inh [1] [%]	%Inh [2] [%]	%Inh [3] [%]	%Inh [4] [%]	%Inh [5] [%]	%Inh [6] [%]	%Inh [7] [%]	%Inh [8] [%]	%Inh [9] [%]	%Inh [10] [%]	%Inh [11] [%]	%Inh [12] [%]	%Inh [13] [%]	%Inh [14] [%]	%Inh [15] [%]	%Inh [16] [%]	%Inh [17] [%]	%Inh [18] [%]	%Inh [19] [%]	%Inh [20] [%]
Oc1cc(Nc2ccnc3cc(I)ccc23)ccc1F [GW552771]	19	0	0	0	0	0	8	0	18	0	0	0	10	0	0	11	0	0	0	0
Cn1cc(-c2ccc3c(c2)CCN3C(=O)Cc2cccc(Cl)c2)c2c(N)ncnc21 [GSK2606590]	26	0	0	18	25	0	19	12	7	0	18	0	99.5	0	7	0	0	34	0	0
C[C@@H](Oc1cc(-n2cnc3cc(-c4ccnc(NCCS(C)(=O)=O)c4)ccc32)sc1C(N)=O)c1ccccc1Cl [GSK907232]	15	0	0	5	33	0	21	80	57	0	5	0	20	13	16	0	0	0	0	0
O=C(NC1CCN(c2ccnc(Nc3ccc(F)cc3)n2)C1)c1cc2ccccc2s1 (centres unmarked) [GSK1379716]	26	0	0	7	23	13	10	17	22	0	14	0	36	0	18	14	0	0	7	0
FC(F)(F)c1ccc(/C=C/c2cncnc2Nc2ccc3[nH]c(Cc4ccccc4)nc3c2)cc1 [GW709199]	0	34	36	3	8	0	19	0	10	0	0	6	10	0	50	23	0	6	0	0
O=c1[nH]cc(-c2ccc(N3CCOCC3)cc2)c2sc(-c3cn[nH]c3)cc12 [GSK2276055]	31	2	2	18	25	0	29	22	15	4	12	0	0	0	6	0	21	0	0	2
COc1ccc(-c2coc3ccc(-c4nnc(SCc5ccc(OC)c(C(F)(F)F)c5)o4)cc23)cc1	0	0	1	7	0	12	1	2	1	0	17	0	57	1	0	2	0	0	14	0
Cc1ccc(C(=O)Nc2ccc(Nc3ccnc4cc(-c5nccs5)ccc34)cc2O)cc1.Cl [GW494702]	13	0	0	0	14	0	3	6	4	0	0	0	0	94.4	8	39	0	43	0	9
c1ccc(Oc2ccc(Nc3ccnc4cc(-c5ccc(CNCCN6CCOCC6)o5)ccc34)cc2)nc1 [GW567145]	26	0	0	0	1	0	0	0	0	0	5	0	1	0	0	38	0	1	0	8
CNC(=O)c1ccccc1Nc1nc(Nc2ccc(N3CCOCC3)cc2)ncc1Cl.Cl [GSK1576028]	77	25	14	22	49	0	93.2	95	71	16	20	0	0	39	31	47	45	28	29	96.6
COc1ccc(Nc2nccc(NCCNC(=O)c3cc4ccccc4s3)n2)cc1 [GSK1379896]	4	0	0	0	16	0	0	0	5	0	1	0	10	0	5	0	0	13	0	0
Cl.c1ccc(-c2ccc3c(Nc4ccc5[nH]ncc5c4)ccnc3c2)nc1 [GW440137]	11	0	0	12	16	0	0	19	13	0	16	0	3	0	0	0	29	0	0	8
Cc1ccc(F)c(C(=O)Nc2cccc(-c3nn4ccccc4c3-c3ccnc(Nc4cccc(F)c4)n3)c2)c1F [GSK361061]	26	5	0	8	15	11	17	14	19	0	23	0	14	11	17	0	0	3	4	0
Cc1ccc(C)c(NC(=O)NC2CCN(c3ccnc(Nc4ccc(F)cc4)n3)C2)c1 (centres unmarked) [GSK1379720]	2	0	0	19	4	0	0	0	9	0	0	0	57	0	10	37	0	35	0	0
COc1cc(Nc2nccc(-c3c(-c4cccc(NC(=O)c5c(F)cccc5F)c4)nn4ccccc34)n2)cc(OC)c1OC [GSK323521]	31	3	0	35	40	30	40	38	5	0	14	0	96.9	20	21	0	0	7	28	0
CSc1cccc2c(-c3ccncn3)c(-c3ccc(F)cc3)nn12 [GW514786]	0	0	0	0	10	0	0	0	45	0	17	0	8	11	9	13	0	15	0	2
COc1cc(Nc2nccc(-c3c(-c4cccc(NC(=O)c5c(F)cccc5F)c4)nn4ncccc34)n2)cc(OC)c1OC [GSK327238]	58	0	0	10	19	0	24	18	14	16	15	0	0	0	4	0	97.4	21	0	0
CCS(=O)(=O)c1ccc(OC)c(Nc2nccc(-c3c(-c4cccc(NC(=O)c5c(F)cccc5F)c4)nn4ncccc34)n2)c1 [GSK326180]	9	0	0	15	27	0	0	20	16	0	15	0	11	0	7	0	12	0	0	0
COc1cc(Nc2nccc(N3CCC(NC(=O)Nc4cccc(C(C)=O)c4)C3)n2)cc(OC)c1OC (centres unmarked) [GSK1379753]	42	0	0	0	0	0	0	4	0	0	14	0	16	0	11	0	0	0	0	0
